Compounds with a hit are over-represented: about 2.8% of the library has one in this group of screens.
pS6 MEF inh: reduces mTORC1 signaling in Tsc2 and p53 null MEF cells. Tsc2-/- p53-/- MEF, phospho-rpS6 immunofluorescence/PI, 24 h. Potency, µM (highest dose often 38.3 µM), hits mostly inhibitors. 0.78% of 44,000 active; also: nearly all actives have a fitted effect of over 50% in size
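Immunofluorescence of rpS6 phosphorylation in Tsc2-/-, p53-/- MEFs after 24 h compound exposure, normalized to propidium iodide signal. Activity is expressed as % positive cells, thresholded with 7.5 nM rapamycin.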
GALC G270D act: raises human GALC G270D mutant activity in cells; 145M-Twi-hGALC-G270D cells (Twitcher mouse brain line with human GALC G270D), HMU-beta-Gal fluorescence, 48 h; 0.1% of 45,000 active; P54803; Potency, µM (titrated, usually from 57.5 µM), usual class: activators; also: nearly all actives have a fitted effect of over 65% in size
Target sequence (P54803 whole entry G286D): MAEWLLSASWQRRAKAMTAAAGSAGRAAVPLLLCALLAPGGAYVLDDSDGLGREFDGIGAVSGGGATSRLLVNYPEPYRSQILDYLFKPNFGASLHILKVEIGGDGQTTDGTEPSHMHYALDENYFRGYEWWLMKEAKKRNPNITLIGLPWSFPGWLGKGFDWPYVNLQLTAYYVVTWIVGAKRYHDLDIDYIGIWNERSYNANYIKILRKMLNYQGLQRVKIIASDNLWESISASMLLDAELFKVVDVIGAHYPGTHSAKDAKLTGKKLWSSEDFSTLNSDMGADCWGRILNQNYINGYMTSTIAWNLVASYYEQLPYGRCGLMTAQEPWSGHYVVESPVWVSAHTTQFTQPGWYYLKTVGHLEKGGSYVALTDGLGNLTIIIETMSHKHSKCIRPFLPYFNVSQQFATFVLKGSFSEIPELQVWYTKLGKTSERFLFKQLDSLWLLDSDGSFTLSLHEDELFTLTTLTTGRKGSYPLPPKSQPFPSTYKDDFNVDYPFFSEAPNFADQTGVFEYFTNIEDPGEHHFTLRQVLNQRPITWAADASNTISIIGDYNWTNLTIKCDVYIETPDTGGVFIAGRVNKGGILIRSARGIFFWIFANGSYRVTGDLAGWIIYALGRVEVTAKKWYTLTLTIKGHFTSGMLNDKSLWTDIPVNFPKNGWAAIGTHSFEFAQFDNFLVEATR
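Mutant human GALC (G270D), stably expressed in a Twitcher mouse brain cell line lacking endogenous GALC, is measured in live-treated cells via 6-hexadecanoylamino-4-methylumbelliferyl-β-galactoside hydrolysis (0.1 mM final, pH 5.2) with fluorescent detection.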
S16 viability: toxic to S16 Pmp22-F2sN Schwann cells; S16 Pmp22-F2sN Schwann cells viability, CellTiter-Glo, 24 h; Potency, µM (top dose mostly 57.5 µM), actives largely listed as cytotoxic; 0.48% of 43,000 active; AID 1508642; also: nearly all actives have a fitted effect of over 65% in size
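Seed 500-1,000 S16 Pmp22-F2sN cells per well in phenol-red-free DMEM with 10% heat-inactivated FBS; pin-add 23 nL compound; incubate 24 h at 37C; add CellTiter-Glo, wait 15 min protected from light; read luminescence.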
PMP22 txn: modulates PMP22 transcription in S16 Schwann cells. AID 1508649. Potency, µM (series often up to 57.5 µM), usual class: inhibitors. S16 Pmp22-F2sN Schwann cells (luciferase reporters placed in the Pmp22 gene), FLuc/NLuc coincidence luminescence, 24 h. 2% of 43,000 active; active = clear falling dose curves in both reporters; inconclusive = both reporters move, but less clearly or upward; inactive = either reporter flat; the % is the NLuc reporter signal
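Reporter cells (S16 Pmp22-F2sN, 500–1,000 per well) exposed to compounds for 24 h, 37C, 5% CO2; lysis with FLuc read after 10 min, then Stop&Glo and NLuc read after 10 min.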
Numbers stand for hits; i = inactive; ? = inconclusive; nt = no result given. Unless noted, calls follow the shape of the dose curve; as a rule, active = well fitted curve in the direction sought with a large enough effect; inconclusive = small, poorly fitted or top-dose-only effect, or another doubt; inactive = no such curve, though single readings can be large; an effect the other way counts as inactive or inconclusive.

SMILES | pS6 MEF inh | GALC G270D act | S16 viability | PMP22 txn
COc1ccc(CNC(=O)c2cc(-c3ccc(OC)c(OC)c3)nc3n[nH]c(-c4ccc(C)cc4)c23)cc1 | 14.7µM | i | i | ?
Fc1ccc(N2CCN(c3ncnc4c3nc3n4CCCC3)CC2)cc1 | i | i | ? | 4.5µM
COc1ccccc1CNC(=O)c1cc2cccc3c2n1CCS3 | i | i | i | i
O=C(Nc1ccc2oc(-c3ccc4ccccc4c3)nc2c1)c1cc(Br)ccc1Cl | 16.5µM | i | i | ?
Cc1cc(N2CCN(C)CC2)nc2ccc(NC(=O)Nc3cccc(Cl)c3)cc12 | ? | i | 25.1µM | ?
COc1ccc(NC(=O)Cn2c(=O)n(Cc3ccc(C(=O)NCc4ccccc4Cl)cc3)c(=O)c3ccccc32)cc1OC | i | i | i | i
O=C(Nc1nnc2n1CCS2)c1cc(C(F)(F)F)cc(C(F)(F)F)c1 | i | i | ? | 8.91µM
CCNC(=O)c1c(NC(=O)c2nc(S(=O)(=O)CC)ncc2Cl)sc2c1CCCC2 | ? | i | 4.47µM | 4.47µM
Cc1cccc(NC(=O)Cn2c(=O)n(CCc3ccccc3)c(=O)c3ccccc32)c1 | i | i | i | ?
N#Cc1ccccc1NC(=O)c1cc2c(=O)n3ccccc3nc2s1 | i | ? | i | i
CC(C)(C)C1CCc2c(sc(NC(=O)Cn3nnc(-c4ccccc4Cl)n3)c2C#N)C1 (stereo not given) | i | i | i | i
COCCc1ccc(OCC2CO2)cc1 (stereo not given) | nt | i | nt | nt
COc1ccc(NC(=O)Cn2nnc(C(=O)NCc3cccs3)c2N)cc1 | i | i | i | i
CCC(=O)Nc1nnc(SCc2cc(=O)c3cc(C)ccc3[nH]2)s1 | i | i | i | ?
C[C@H]1O[C@H](O[C@H]2[C@H](O)[C@@H](O)[C@@H](O[C@H]3[C@H](O)[C@@H](O)[C@H](O)O[C@@H]3CO)O[C@@H]2CO)[C@H](O)[C@@H](O)[C@@H]1N[C@H]1C=C(CO)[C@@H](O)[C@H](O)[C@H]1O | nt | i | nt | nt
Cc1cccc(NC(=O)CSc2nc(-c3cccs3)cc(C(F)(F)F)c2C#N)c1 | i | i | ? | 15µM
COc1ccc(CNC(=O)Cn2c(=O)n3nc(-c4ccc(OC)cc4)nc3c3ccccc32)cc1 | i | i | i | i
O=S(=O)(NCC(c1cccs1)S(=O)(=O)c1ccccc1)c1ccc(F)c(C(F)(F)F)c1 (stereo not given) | i | i | 20µM | ?
O=C(CSc1nc2c(c(=O)[nH]1)CN(Cc1ccc(F)cc1)CC2)Nc1cccc(C(F)(F)F)c1 | i | i | 14.1µM | ?
CCOc1ccc(N2C(=O)c3[nH]nc(-c4ccc(OC)cc4)c3C2c2cccs2)cc1 (stereo not given) | ? | i | i | ?
CC(C)Oc1ccc(CNC(=O)C2CCN(c3nc4ccccc4nc3C(F)(F)F)CC2)cc1 | i | i | 7.94µM | ?
CCOc1ccc(Nc2nc(-c3cccc(Cl)c3)c3c(n2)-c2ccccc2OC3)cc1 | 2.3µM | i | i | i
CC(C)OCc1cc(CN2CCN(c3ccccc3)CC2)c(O)c2ncccc12 | ? | i | ? | 5.12µM
COc1ccc(OCC(O)Cn2c(=N)n(CCN3CCCCC3)c3ccccc32)cc1 (stereo not given) | nt | i | ? | ?
CCc1cccc(NC(=O)c2ccc3c(=O)n4nc(Nc5ccccc5OC)sc4nc3c2)c1 | i | i | ? | 4.5µM
SMILES | pS6 MEF inh | GALC G270D act | S16 viability | PMP22 txn
COc1ccc(N(Cc2ccccc2)C(=O)c2nc(S(C)(=O)=O)ncc2Cl)cc1 | 2.1µM | i | 4.5µM | 1.8µM
O=c1oc2c(CN3CCOCC3)c(O)ccc2cc1-c1ccccc1 | i | 25.1µM | i | i
Cc1cccc(N2CCN(c3ncnc4c3nc3n4CCCCC3)CC2C)c1 (stereo not given) | 9.27µM | i | 8.91µM | 4.39µM
Cc1nnc(N2CCC(C(=O)NCCc3ccccc3Cl)CC2)c2nn(-c3ccccc3)c(C)c12 | i | i | 35.5µM | ?
CCN1CCCC1CN (stereo not given) | nt | i | nt | nt
Cc1ccc(NC(=O)CSc2nc3nccnc3c(=O)n2CCc2c[nH]c3ccccc23)c(C)c1 | i | i | i | i
O=C(C1CC1)N1CCc2cc(Br)cc(S(=O)(=O)Nc3ccc(F)c(F)c3)c21 | i | i | ? | ?
COc1ccc2cc(CNc3ccccc3)c(=O)n(CC(=O)Nc3ccc(C)cc3C)c2c1 | 7.36µM | i | i | i
O=C(CO)[C@@H](O)[C@H](O)[C@@H](O)CO | nt | i | nt | nt
CCOC(=O)N1CCN(Cc2nc3cc(NC(=O)c4cccc(C)c4)ccc3n2C(C)C)CC1 | ? | i | ? | ?
O=C1CC(c2ccccc2)Cc2[nH]c(=O)c(-c3nc(-c4cccc(Cl)c4)cs3)cc21 (stereo not given) | 12µM | i | ? | i
CCN(CC)S(=O)(=O)c1ccc(C(=O)Nc2nc3c(Cl)cc(Cl)cc3s2)cc1 | i | i | ? | ?
CCN(CC)CCN | nt | i | nt | nt
C/C=C(/C(=C/C)c1ccc(OC(C)=O)cc1)c1ccc(OC(C)=O)cc1 | nt | i | nt | nt
CCOc1ccc(-c2nc(CSCC(=O)NCc3ccc(Cl)cc3)c(C)o2)cc1 | i | i | i | ?
COc1ccccc1Nc1nn2c(=O)c3ccc(C(=O)NCc4ccc(F)cc4)cc3nc2s1 | i | i | 14µM | 4.6µM
Cc1cc(C)cc(NC(=O)CSc2nnc(COc3ccccc3Cl)o2)c1 | i | i | i | i
CCC(C)n1c(=N)c(C(=O)NC2CCCCC2)cc2c(=O)n3cc(C)ccc3nc21 (stereo not given) | i | 31.6µM | ? | i
Cc1cc(S(=O)(=O)NCC(c2ccco2)S(=O)(=O)c2cccs2)ccc1F (stereo not given) | i | i | 10µM | 9µM
COCCNC(=O)C1CCN(c2nc3ccccc3nc2C(F)(F)F)CC1 | i | i | i | i
CS(=O)(=O)N(CC(=O)NCCc1ccccc1)c1cc(C(F)(F)F)ccc1Cl | 6.6µM | i | i | i
CC(C)(C)OC(=O)N1CCC(c2c(C(=O)N3CCCCC3)cnn2-c2cccc(F)c2)CC1 | i | 10µM | i | i
CCN(CC)C(=O)c1sc2c(c1C)c(=O)n(-c1ccc(Cl)c(Cl)c1)c(=O)n2Cc1cc(=O)n2c(C)cccc2n1 | i | i | ? | i
CCCSc1ncc(Cl)c(C(=O)N(Cc2ccccc2)c2ccc(OC)cc2)n1 | i | i | i | ?
COc1ccc(CNC(=O)c2nc(S(=O)(=O)Cc3ccccc3)ncc2Cl)cc1 | 21µM | i | 5.6µM | 5.3µM
O=C(Cn1cc(S(=O)(=O)Cc2cccc(Cl)c2)c2ccccc21)Nc1ccccc1C(F)(F)F | 18.5µM | i | ? | ?
Cc1cc(C)cc(NC(=O)CCc2c(C)nc3c(c2C)c(=O)n(C)c(=O)n3C)c1 | i | i | i | i
Cc1cc(C)c(S(=O)(=O)NCC(c2ccco2)S(=O)(=O)c2cccs2)c(C)c1 (stereo not given) | i | i | 18µM | ?
N[C@H](C(=O)O)c1ccc(O)cc1 | nt | i | nt | nt
Cc1nc2c(-c3ccccc3)c(C)[nH]n2c(=O)c1Cc1ccc(C(C)C)cc1 | i | i | 8.91µM | ?
